Consider eight compounds from PubChem BioAssay (NCI).

This is part of a sample that, as a whole, favours compounds with a hit. Of some 83,000 tested, about 20% had one in any assay.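 How to read the values: 0–100, growth inhibition (40 = 60% inhibited); 0, no net growth; -100 to 0, cell death (-40 = 40% of starting cells died; -100 = all dead).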 Unmarked numbers belong to inactive results. The source made the active and inactive calls. The calls were made as follows: active = growth percent below 10; inactive = the rest.

Assay in all cases: NCI-60 one-dose screen, 48 h (100 = growth as untreated, 0 = no growth, -100 = all killed)
What all share (details): 10 µM unless noted

In experiment [1] the test system is SK-MEL-2 melanoma.
The subject of experiment [2] is EKVX NSCLC.
In experiment [3] the test system is SN12C renal.
For experiment [4], the system named is UO-31 renal.
For experiment [5], the system named is ACHN renal.
Experiment [6] relates to CAKI-1 renal.
For experiment [7], the system named is A498 renal.
Experiment [8] relates to CCRF-CEM leukemia.
In experiment [9] the test system is MOLT-4 leukemia.
Experiment [10] relates to SR leukemia.
Experiment [11] relates to RPMI-8226 leukemia.
The test system of experiment [12] is OVCAR-8 ovarian.
Experiment [13] relates to OVCAR-5 ovarian.
Experiment [14] relates to OVCAR-4 ovarian.
For experiment [15], the system named is SK-OV-3 ovarian.
Experiment [16] has as its system IGROV1 ovarian.
Experiment [17] deals with OVCAR-3 ovarian.
The subject of experiment [18] is HS 578T breast.
In experiment [19] the test system is NCI/ADR-RES ovarian.

Consider `O=C1CSC(c2ccccc2Cl)N1c1nnc(Cn2nnc3ccccc32)o1` (stereo not given), for which the growth was 91.7% in experiment [1]; 75% in experiment [2]; 87.4% in [3]; 66.3% in experiment [4]; 83.6% in [5]; 40.6% in [6]. Also, the growth is 50.2% in [7]; 85.6% in experiment [8]; 73.4% in experiment [9]; 76% in experiment [10]; 69% in experiment [11]; 82.5% in experiment [12]. For the same compound, the growth in [13] is 91.2%; in experiment [14] it was 81%; in experiment [15] it was 94.6%; in experiment [16] it was 79.6%; in experiment [17], 71.4%; in [18] it was 103%. In addition, in experiment [19], the growth is 62.4%.

As to `COc1cc(/C=C2\CN(C)CC3=C2Nc2nc(SC)[nH]c(=O)c2C3c2cc(OC)c(OC)c(OC)c2)cc(OC)c1OC` (stereo not given), the growth in [1] was 71.8%; in [2] it was 83.7%; in experiment [3], 24.2%; in experiment [4] it was 52.4%; in experiment [5], 39.2%; in [6] it was 14.5%. Further, the growth was 95.9% in experiment [7]; -0.341% (active) in experiment [8]; 0.96% (active) in [9]; -2.83% (active) in experiment [10]; 8.36% (active) in experiment [11]; 1.09% (active) in experiment [12]. Moreover, the growth in [13] was 101%; in [14], 75.9%; in experiment [15], 87.9%; in experiment [16] it was 30.8%; in experiment [17], 15.7%; in experiment [18], 36.3%. For the same compound, in experiment [19], the growth was -7.05% (active).

For the compound `CCCCN=C(N)c1ccc(OCCSCCOc2ccc(C(N)=NCCCC)cc2)cc1`, the growth in experiment [1] is 59.9%; in experiment [2], 36.8%; in experiment [3], 26.3%; in experiment [4] it was 93.5%; in experiment [5], 87%; in experiment [6], 115%. In addition, the growth in experiment [7] is 57.4%; in experiment [8], 72.1%; in experiment [9], 67.8%; in experiment [10], 44.7%; in experiment [11], 26.2%; in experiment [12], 40.7%. Also, the growth in [13] was 84.1%; in experiment [14], 50.8%; in [15], 41%; in [16], 55.1%; in experiment [17] it was 39.6%; in experiment [18], 47.4%. Besides, in experiment [19], the growth is 90.9%.

With `C[N+]1(C)C2CC[C@@H]1CC(OC(=O)C(O)c1ccccc1)C2` (stereo not given in full), the growth in [1] is 150%; in [2], 99.4%; in [3], 87.3%; in experiment [4], 85.3%; in experiment [5], 106%; in experiment [6] it was 84.1%. The growth is 109% in experiment [7]; 93.1% in [8]; 126% in experiment [9]; 115% in experiment [10]; 93.9% in experiment [11]; 108% in [12]. In addition, the growth in experiment [13] is 106%; in experiment [14], 110%; in experiment [15], 117%; in experiment [16], 103%; in experiment [18], 119%; in experiment [19], 103%.

As to `Cc1ccc2nc(SCC(=O)Nc3ccc(-c4nc5ccccc5s4)c(Cl)c3)[nH]c2c1`, the growth in experiment [1] is 105%; in [2] it was 119%; in experiment [3] it was 107%; in [4], 95%; in experiment [5] it was 106%; in [6] it was 105%. The growth in experiment [7] was 105%; in [8], 103%; in [9], 99.8%; in experiment [10], 97.2%; in experiment [11], 109%; in [12], 110%. The growth in [13] is 108%; in experiment [14], 112%; in experiment [15], 105%; in [16], 100%; in [17], 111%; in experiment [18], 110%. In addition, the growth in experiment [19] is 107%.

As to `O=C1Nc2ccc(Cl)cc2/C1=C/c1cccs1`, the growth in experiment [1] was 108%; in experiment [2] it was 68.3%; in experiment [3], 87.9%; in [4], 44.8%; in experiment [5], 88.2%; in experiment [6] it was 79.5%. The growth in [7] is 97.5%; in experiment [8], 102%; in experiment [9], 91%; in experiment [10], 99.4%; in experiment [11], 100%; in [13], 110%. Further, the growth in experiment [14] is 35.9%; in experiment [15], 93.6%; in experiment [16], 65.1%; in experiment [17], 87.8%; in experiment [18], 96.2%; in experiment [19], 92.8%.

Consider `COc1ccc(C2CC(c3ccc(Nc4ccnc5cc(Cl)ccc45)cc3)=NN2C(C)=O)cc1` (stereo not given), for which the growth in [1] was 107%; in [2] it was 55.7%; in experiment [3], 76.1%; in experiment [4] it was 64.7%; in experiment [5], 54.8%; in experiment [6], 73.2%. Further, the growth in [7] is 56.1%; in [8], 47.2%; in [9], 40.8%; in [10], -9.45% (active); in experiment [11], 33.8%; in [12], 72.8%. Moreover, the growth is 94.2% in [13]; 59% in experiment [14]; 101% in experiment [15]; 74.4% in experiment [16]; 64.2% in experiment [17]; 62.7% in experiment [18]. Moreover, in [19], the growth was 67.7%.

Consider `COc1cccc2c1C(=O)c1c(O)c3c(c(O)c1C2=O)C[C@@](O)(C(C)=O)C[C@@H]3O[C@H]1C[C@H](N)[C@H](O)[C@H](C)O1`, for which the growth was -82% (active) in experiment [1]; -25% (active) in experiment [2]; 4.49% (active) in experiment [3]; -64.7% (active) in [4]; -23.1% (active) in experiment [5]; -29.4% (active) in experiment [6]. Moreover, the growth is -72.7% (active) in [7]; -25.1% (active) in [8]; -17.8% (active) in experiment [9]; -5.17% (active) in experiment [10]; -22.9% (active) in [11]; -6.3% (active) in experiment [12]. Also, the growth was 2.15% (active) in experiment [13]; -16.8% (active) in experiment [14]; 7.97% (active) in experiment [15]; -10.2% (active) in [16]; -18.7% (active) in experiment [17]; -17.6% (active) in experiment [18]. Besides, the growth in experiment [19] is 11.8%.
